Mtb hypoxia inh: reduces hypoxia-regulated biosensor signal in M. tuberculosis; M. tuberculosis hypoxia-regulated fluorescent reporter, fluorescence; fluorescence inhibition, % (test concentration not listed); 0.1% of 300,000 active; in the data active means fluorescence inhibition mostly above about 23%, no sharp cut-off; inactive means mostly below about 17%
GDH-TPI inh: GDH-TPI coupled enzyme inhibition counter-screen; GDH-TPI coupled enzyme counterscreen, NADH absorbance; inhibition, % at 4.8 µM; 1.2% of 360,000 active; AID 588335; in the data active means inhibition above about 30%
BioA inh: blocks M. tuberculosis BioA enzyme activity | inhibition, % at 9.99 µM | 0.096% of 360,000 active | purified M. tuberculosis BioA enzyme, plate reader; in the data active means inhibition above about 40%
Mtb FBA inh: Mtb fructose-bisphosphate aldolase inhibition. purified M. tuberculosis FBA, fluorescence read-out. P9WQA3. 2.3% of 360,000 active. AID 588726. inhibition, % at 1 µM; in the data active means inhibition above about 27%
Target sequence (P9WQA3 whole entry, looked up): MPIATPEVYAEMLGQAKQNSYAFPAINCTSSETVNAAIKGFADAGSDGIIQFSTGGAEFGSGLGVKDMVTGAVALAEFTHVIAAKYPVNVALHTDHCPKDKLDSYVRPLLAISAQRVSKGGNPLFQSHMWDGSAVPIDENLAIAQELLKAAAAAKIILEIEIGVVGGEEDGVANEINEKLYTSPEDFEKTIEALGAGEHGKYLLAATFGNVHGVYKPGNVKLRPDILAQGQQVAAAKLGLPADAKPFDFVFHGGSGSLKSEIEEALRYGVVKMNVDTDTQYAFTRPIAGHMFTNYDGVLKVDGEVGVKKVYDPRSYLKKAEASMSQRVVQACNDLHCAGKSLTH
FadD28 FP inh: blocks FadD28 binding to the bisubstrate probe; fluorescence polarization; inhibition, % at 12.5 µM; 0.22% of 360,000 active; in the data active means inhibition above about 8.5%, passing the limit was not always enough
A number is an active result; i = inactive; nt = no result given; + = active, no number. An excerpt weighted towards active compounds, which were near 2.9% of everything screened.

SMILES	Mtb hypoxia inh	GDH-TPI inh	BioA inh	Mtb FBA inh	FadD28 FP inh
COCCNC(=S)N/N=C/c1ccc(-c2ccc([N+](=O)[O-])cc2)o1	nt	32	i	i	i
CSc1nc2nc(C)cc(-c3ccccc3)n2n1	i	i	i	i	i
Cc1nc(CC(=O)NN=Cc2ccc(OCC(=O)O)cc2)cs1	i	nt	nt	nt	nt
Cc1ccc(S(=O)(=O)C(C#N)c2nc3ccccc3nc2OCCO)cc1 (stereo not drawn)	i	i	nt	i	i
COc1ccccc1-c1coc2c(CN3CCCCC3C)c(O)ccc2c1=O (stereo not drawn)	i	i	i	135	i
O=C(Nc1cc(F)ccc1F)N[C@@H]1CC[C@H](CCNC(=O)c2cnccn2)O[C@@H]1CO	nt	nt	i	nt	nt
COc1ccc2c(c1)[nH]c1c(C)nccc12	i	i	i	151	i
O=C(NCc1ccco1)c1nn2c(C(F)(F)F)cc(-c3cccs3)nc2c1Cl	i	i	i	i	i
Cn1c(=O)c2cc(NC(=O)NCc3ccccc3)ccc2n1Cc1cccc(C(F)(F)F)c1	nt	i	i	138	i
CCN(CC)c1ccc(NC2CC(=O)N(CCc3ccc(OC)cc3)C2=O)cc1 (stereo not drawn)	i	i	i	i	8.7
COCC(=O)Nc1ccc2c(c1)C(=O)N(C)[C@H]1CC[C@@H](CC(=O)NCCc3ccccc3)O[C@@H]1CO2	nt	nt	i	nt	nt
Nc1c(C(=O)OC2CCCCC2)c2nc3ccccc3nc2n1CC1CCCO1 (stereo not drawn)	i	i	i	149	i
O=C(O)CCN(CCC(=O)O)c1ccccc1	i	i	i	i	i
COc1cc(OC)cc(C(=O)Nc2cccc3ccccc23)c1	i	i	i	i	i
CCOc1cc(Br)cc(C(c2c(C(=O)O)[nH]c3ccccc23)c2c(C(=O)O)[nH]c3ccccc23)c1O	i	i	i	i	32.5
CCn1c(=O)n(CC)c2cc(N3CCCC3)c(NC(=O)c3ccc(F)cc3)cc21	nt	i	i	i	i
O=C(NCCN1C(=O)S/C(=C\c2ccc(F)cc2)C1=O)c1cccc(S(=O)(=O)N2CCOCC2)c1	i	36	i	i	i
O=C(Cn1c(=O)cnc2ccccc21)Nc1cccc(S(=O)(=O)N2CCOCC2)c1	28	i	i	i	i
COC(=O)Cc1c(C)c2ccc(O)c(CN3CCCC(C)C3)c2oc1=O (stereo not drawn)	i	i	i	nt	i
C[C@@H]1CN([C@@H](C)CO)C(=O)c2cc(NS(=O)(=O)c3ccc(F)cc3)ccc2O[C@@H]1CN(C)Cc1ccc2c(c1)OCO2	nt	nt	i	nt	nt
CCC1(C)Cc2ccccc2-c2nc(NCCO)n(-c3ccc(C)cc3)c(=O)c21 (stereo not drawn)	nt	i	i	162.7	i
O=C(C[C@@H]1C=C[C@@H](NC(=O)C2CCOCC2)[C@H](CO)O1)NCC1CCCCC1	nt	nt	i	nt	nt
CCCCOCCCn1c(N)c(C(=O)OCCOC)c2nc3ccccc3nc21	nt	i	i	133.7	i
CC1(C)Cc2c(C#N)c(N3CCOCC3)nc(-c3ccccc3)c2CO1	nt	i	i	i	i
CC(=O)c1ccc(N2CCN(C(=O)C3CCCN(c4ncnc5c4nc4n5CCCCC4)C3)CC2)cc1 (stereo not drawn)	i	31.0	i	i	i
SMILES	Mtb hypoxia inh	GDH-TPI inh	BioA inh	Mtb FBA inh	FadD28 FP inh
CCOC(=O)c1cnc2c([N+](=O)[O-])cnn2c1C	i	37	i	i	i
CCOc1ccc2oc(C(=O)OCC(=O)NC(=O)NC)c(C)c2c1	i	i	i	i	i
O=C(NN=C1CCCc2ccccc21)c1ccccc1[N+](=O)[O-]	i	nt	nt	nt	nt
CCn1cc(C(=O)O)c(=O)c2cc(F)c(N3CCNCC3)cc21	nt	i	i	55	i
Cc1ccc(CNC(=O)c2c(-c3ccccc3)sc3ccccc23)o1	i	i	i	i	i
N#Cc1cc2c(=O)n3ccccc3nc2n(Cc2ccco2)c1=NC(=O)c1ccco1	i	i	nt	168	i
C[C@@H]1CN([C@@H](C)CO)C(=O)c2cc(C#C[C@@H](C)O)cnc2O[C@@H]1CN(C)C(=O)c1ccc(F)cc1	nt	nt	i	nt	nt
O=C1N/C(=N\S(=O)(=O)Cc2ccccc2)S/C1=C/c1cc([N+](=O)[O-])ccc1O	i	39	nt	i	15
COc1ccc(-c2cnc3c(c2)C(=O)N([C@@H](C)CO)C[C@@H](C)[C@@H](CN(C)C(=O)C2CCOCC2)O3)cc1	nt	nt	i	nt	nt
CCCCNc1c(-c2ccc(SC(C)CC)cc2)nc2cnccn12 (stereo not drawn)	nt	i	i	40	i
COc1ccc(Br)cc1C=NNC(=O)C(c1ccncc1)N1CCOCC1 (stereo not drawn)	i	nt	nt	nt	nt
Cc1c(CCC(=O)O)c(=O)oc2cc(O)ccc12	i	i	i	+	i
Nc1c(-c2ccc3c(c2)OCCO3)oc2ccccc2c1=O	i	i	i	+	nt
CCCN1C[C@@H](C)[C@H](OC)CN(C)C(=O)c2cc(NC(=O)C3CCC3)ccc2OC[C@@H]1C	nt	nt	i	nt	nt
COc1ccc(C(C)=NOC/C(O)=C(\C#N)c2nc3ccccc3[nH]2)cc1OC	i	nt	nt	nt	nt
COc1ccc(-c2ccnc3nc(-n4cccc4)nn23)cc1	i	i	nt	i	i
COc1ccc(Br)c(C(=O)OCc2cc(=O)oc3cc(C)ccc23)c1	i	i	i	i	i
O=c1cc(-c2cccc(F)c2)oc2ccccc12	i	i	i	i	i
COc1ccc(-c2cc(=NC(CC(C)C)C(=O)O)c3cc(C)ccc3o2)cc1 (stereo not drawn)	i	i	nt	+	i
N=c1c(C(=O)NC2CCCC2)cc2c(=O)n3ccccc3nc2n1C1CCCC1	i	i	i	123	i
C[C@H]1CCCCO[C@@H](CN(C)CC2CCCCC2)[C@@H](C)CN([C@@H](C)CO)C(=O)c2cc(NC(=O)Nc3ccc4c(c3)OCO4)ccc2O1	nt	nt	i	nt	nt
CC(C)NC(=O)Nc1ccc2c(c1)C(=O)N([C@H](C)CO)C[C@H](C)[C@H](CN(C)S(C)(=O)=O)O2	nt	nt	i	nt	nt
Cc1cccn2c(=O)c3cc(C(=O)NC4CCS(=O)(=O)C4)sc3nc12 (stereo not drawn)	i	i	i	191.8	i
O=C(N/N=C/c1ccc([N+](=O)[O-])o1)c1ccccc1NS(=O)(=O)c1cccs1	nt	32	i	i	i
COc1ccc(-c2cc(=O)c3c(OC)c(OC)c(OC)cc3o2)cc1	nt	32	i	i	i
SMILES	Mtb hypoxia inh	GDH-TPI inh	BioA inh	Mtb FBA inh	FadD28 FP inh
O=C(Cc1ccc(Br)cc1)c1ccc(O)cc1O	i	41	i	i	i
CN(C)S(=O)(=O)c1ccc(C(=O)Nc2nnc(SCC(=O)NCC3CCCO3)s2)cc1 (stereo not drawn)	i	35	i	i	i
COc1ccc(-c2cn3nc(SCC(=O)NCC4CCCO4)ccc3n2)cc1 (stereo not drawn)	i	i	i	128	i
Cn1c(=O)c2[nH]c(C=Cc3ccc4c(c3)OCO4)nc2n(C)c1=O	nt	31	nt	i	i
CC(=O)c1ccc(N2CCN(C(=O)CCCn3c(=O)[nH]c4ccsc4c3=O)CC2)cc1	i	i	nt	i	i
CCN1CCN(CC(=O)c2c(C)n(Cc3ccccc3)c3ccc(OC)cc23)CC1	i	i	i	i	i
Cc1ccc(N(CC(=O)Nc2ccc(-c3nc4ccc(C)cc4s3)cc2)S(C)(=O)=O)cc1	nt	38	i	i	i
CCC(=O)Nc1ccc2c(c1)OC[C@@H](C)N(C(=O)C1CC1)C[C@H](C)[C@@H](OC)CN(C)C2=O	nt	nt	i	nt	nt
COc1cc(OC)c(OC)cc1/C=N/NC(=O)CCc1c(C)n[nH]c1C	nt	56	i	i	i
N#CC1=C(N)C2=C(N3CCCCC3)CCCC2C1(C#N)C#N (stereo not drawn)	i	i	i	i	46
COc1ccc(NC(=O)Nc2ccc3c(c2)C(=O)N([C@@H](C)CO)C[C@@H](C)[C@@H](CN(C)S(=O)(=O)c2cn(C)cn2)OCCCC[C@@H](C)O3)cc1	nt	nt	i	nt	nt
O=c1cc(-c2ccc3c(c2)OCO3)oc2ccccc12	i	39	i	i	i

Bioassay records: PubChem BioAssay, several laboratories
